Test results from PubChem BioAssay AID1159580 (chemical genetic matrix, 2015).
The campaign covered roughly 5,500 compounds. About 2,000 (36%) were called active. Roughly 18% stayed inconclusive and do not appear here. Cut-off read from the data, not from the text of the source: active = normalized growth mostly below about 0.91 (no sharp cut-off); inconclusive = no clear call, values can overlap the other calls; inactive = mostly above about 0.92. Some of the results follow.

Experiment: chemical genetic growth profiling, strain panel (AID 1159580);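 note: tested at 20 µM; growth read once vehicle control cultures reached saturation at 30 °C; 1 = growth at the plate median or of vehicle wells; lower values mean less growth of the strain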
Conditions: growth OD
[1] = S. cerevisiae deletion strains, locus YAL013W, strain DEP1, active compounds read low
[2] = S. cerevisiae deletion strains, locus YDL101C, strain DUN1, active compounds read low
[3] = S. cerevisiae deletion strains, locus YDR150W, strain NUM1, active compounds read low
[4] = S. cerevisiae deletion strains, locus YEL061C, strain CIN8, active compounds read low
[5] = S. cerevisiae deletion strains, locus YGR078C, strain PAC10, active compounds read low
[6] = S. cerevisiae deletion strains, locus YHR030C, strain SLT2, active compounds read low
[7] = S. cerevisiae deletion strains, locus YHR087W, strain rtc3, active compounds read low
[8] = S. cerevisiae deletion strains, locus YJR043C, strain POL32, active compounds read low
[9] = S. cerevisiae deletion strains, locus YJR075W, strain HOC1, active compounds read low
[10] = S. cerevisiae deletion strains, locus YLR039C, strain RIC1, active compounds read low
[11] = S. cerevisiae deletion strains, locus YLR058C, strain SHM2 (second series), active compounds read low
[12] = S. cerevisiae deletion strains, locus YLR085C, strain ARP6, active compounds read low
[13] = S. cerevisiae deletion strains, locus YLR262C, strain YPT6, active compounds read low
[14] = S. cerevisiae deletion strains, locus YML094W, strain GIM5, active compounds read low
[15] = S. cerevisiae deletion strains, locus YMR219W, strain ESC1, active compounds read low
[16] = S. cerevisiae deletion strains, locus YMR263W, strain SAP30, active compounds read low
[17] = S. cerevisiae deletion strains, locus YNL153C, strain GIM3, active compounds read low
[18] = S. cerevisiae deletion strains, locus YNL298W, strain CLA4 (second series), active compounds read low
[19] = S. cerevisiae deletion strains, locus YNL322C, strain KRE1, active compounds read low
[20] = S. cerevisiae deletion strains, locus YNR030W, strain Alg12, active compounds read low
[21] = S. cerevisiae deletion strains, locus YPL055C, strain LGE1, active compounds read low
[22] = S. cerevisiae deletion strains, locus YPL241C, strain CIN2, active compounds read low
[23] = S. cerevisiae deletion strains, locus YPR135W, strain CTF4, active compounds read low
[24] = S. cerevisiae strains, strain wild type, active compounds read low

Measured: normalized growth

O=C1NN(c2ccccc2)C(=S)Nc2ccccc21
inactive: [1] 1 | S. cerevisiae deletion strains, locus YBR229C, strain ROT2, active compounds read low 1.01 | [2] 0.988 | [3] 0.994 | [4] 1.01 | [5] 0.986 | [6] 0.986 | [7] 1 | S. cerevisiae deletion strains, locus YJL187C, strain SWE1, active compounds read low 0.988 | [8] 0.997 | [9] 0.994 | [10] 0.994 | [11] 1 | [12] 0.984 | [13] 0.999 | [14] 0.987 | [15] 0.999 | [16] 0.996 | S. cerevisiae deletion strains, locus YMR307W, strain GAS1, active compounds read low 0.965 | [17] 0.978 | [18] 1.01 | [19] 1.01 | [20] 1 | [21] 1.02 | [22] 0.98 | [23] 0.979 | [24] 1.01

S=C1NC2(CCCCC2)NN1c1ccccc1
active: [1] 0.869 | S. cerevisiae deletion strains, locus YCL061C, strain MRC1, active compounds read low 0.892 | [4] 0.14 | [5] 0.761 | [6] 0.1 | S. cerevisiae deletion strains, locus YKL190W, strain CNB1, active compounds read low 0.0617 | [10] 0.116 | [12] 0.0768 | [13] 0.114 | [14] 0.0764 | [16] 0.895 | [17] 0.884 | [18] 0.0996 | [20] 0.0942 | S. cerevisiae deletion strains, locus YOL006C, strain TOP1, active compounds read low 0.088 | [21] 0.759 | [22] 0.0946 | [23] 0.223 | [24] 0.0726
inactive: [2] 0.92 | [3] 0.836 | [7] 0.987 | [8] 0.94 | [9] 0.908 | [11] 0.98 | [15] 0.956 | [19] 0.988

Cc1ccc(-c2nc(NS(=O)(=O)c3cccc4nonc34)sc2C)cc1Cl
inactive: S. cerevisiae deletion strains, locus YAR019C, strain CDC15, active compounds read low 0.965 | S. cerevisiae deletion strains, locus YBL105C, strain PKC1, active compounds read low 0.972 | S. cerevisiae deletion strains, locus YBR135W, strain CKS1, active compounds read low 0.967 | S. cerevisiae deletion strains, locus YBR136W, strain MEC1, active compounds read low 0.973 | S. cerevisiae deletion strains, locus YBR160W, strain CDC28, active compounds read low 0.959 | S. cerevisiae deletion strains, locus YDL017W, strain CDC7, active compounds read low 0.97 | S. cerevisiae deletion strains, locus YDL028C, strain MPS1, active compounds read low 0.976 | [2] 0.962 | S. cerevisiae deletion strains, locus YDL108W, strain KIN28, active compounds read low 0.975 | S. cerevisiae deletion strains, locus YDL132W, strain cdc53, active compounds read low 0.964 | S. cerevisiae deletion strains, locus YDL214C, strain PRR2, active compounds read low 0.984 | S. cerevisiae deletion strains, locus YDR052C, strain DBF4, active compounds read low 0.972 | S. cerevisiae deletion strains, locus YDR054C, strain cdc34, active compounds read low 0.961 | S. cerevisiae deletion strains, locus YDR226W, strain ADK1, active compounds read low 0.97 | S. cerevisiae deletion strains, locus YDR477W, strain SNF1, active compounds read low 0.975 | S. cerevisiae deletion strains, locus YER123W, strain YCK3, active compounds read low 1 | S. cerevisiae deletion strains, locus YER133W, strain GLC7, active compounds read low 0.994 | S. cerevisiae deletion strains, locus YFL009W, strain cdc4, active compounds read low 0.972 | S. cerevisiae deletion strains, locus YFL029C, strain CAK1, active compounds read low 0.946 | S. cerevisiae deletion strains, locus YFR003C, strain YPI1, active compounds read low 0.965 | S. cerevisiae deletion strains, locus YFR019W, strain FAB1, active compounds read low 0.997 | S. cerevisiae deletion strains, locus YFR028C, strain CDC14, active compounds read low 0.964 | S. cerevisiae deletion strains, locus YGR040W, strain KSS1, active compounds read low 0.962 | S. cerevisiae deletion strains, locus YGR052W, strain FMP48, active compounds read low 1.07 | S. cerevisiae deletion strains, locus YGR092W, strain DBF2, active compounds read low 0.991 | [6] 1.06 | S. cerevisiae deletion strains, locus YHR079C, strain IRE1, active compounds read low 1.07 | S. cerevisiae deletion strains, locus YHR082C, strain KSP1, active compounds read low 1.09 | S. cerevisiae deletion strains, locus YHR205W, strain SCH9, active compounds read low 0.981 | S. cerevisiae deletion strains, locus YIL147C, strain SLN1, active compounds read low 0.972 | S. cerevisiae deletion strains, locus YJL095W, strain BCK1, active compounds read low 1.06 | S. cerevisiae deletion strains, locus YJL128C, strain PBS2, active compounds read low 0.975 | S. cerevisiae deletion strains, locus YJL157C, strain FAR1, active compounds read low 0.999 | S. cerevisiae deletion strains, locus YJR016C, strain ILV3, active compounds read low 0.972 | S. cerevisiae deletion strains, locus YJR066W, strain TOR1 (second series), active compounds read low 0.985 | S. cerevisiae deletion strains, locus YJR066W, strain TOR1, active compounds read low 1.1 | S. cerevisiae deletion strains, locus YKL048C, strain ELM1, active compounds read low 0.981 | S. cerevisiae deletion strains, locus YKL067W, strain YNK1, active compounds read low 1 | S. cerevisiae deletion strains, locus YKL101W, strain HSL1, active compounds read low 0.967 | S. cerevisiae deletion strains, locus YKL193C, strain SDS22, active compounds read low 0.968 | S. cerevisiae deletion strains, locus YKL203C, strain TOR2, active compounds read low 1.04 | S. cerevisiae deletion strains, locus YLR113W, strain HOG1, active compounds read low 0.963 | S. cerevisiae deletion strains, locus YLR133W, strain CKI1, active compounds read low 0.978 | S. cerevisiae deletion strains, locus YLR403W, strain SFP1, active compounds read low 0.985 | S. cerevisiae deletion strains, locus YML070W, strain DAK1, active compounds read low 0.987 | S. cerevisiae deletion strains, locus YMR001C, strain CDC5, active compounds read low 0.967 | S. cerevisiae deletion strains, locus YMR205C, strain PFK2 (second series), active compounds read low 0.981 | S. cerevisiae deletion strains, locus YMR277W, strain FCP1, active compounds read low 0.975 | S. cerevisiae deletion strains, locus YNL006W, strain LST8, active compounds read low 0.967 | S. cerevisiae deletion strains, locus YNL020C, strain ARK1, active compounds read low 0.978 | S. cerevisiae deletion strains, locus YNL161W, strain CBK1, active compounds read low 0.959 | S. cerevisiae deletion strains, locus YNL183C, strain NPR1, active compounds read low 1.01 | S. cerevisiae deletion strains, locus YNL207W, strain RIO2, active compounds read low 0.953 | S. cerevisiae deletion strains, locus YNL222W, strain SSU72, active compounds read low 0.947 | S. cerevisiae deletion strains, locus YNL307C, strain MCK1 (second series), active compounds read low 0.984 | S. cerevisiae deletion strains, locus YOL078W, strain AVO1, active compounds read low 0.951 | S. cerevisiae deletion strains, locus YOL136C, strain PFK27, active compounds read low 0.999 | S. cerevisiae deletion strains, locus YOR061W, strain CKA2, active compounds read low 0.988 | S. cerevisiae deletion strains, locus YOR119C, strain RIO1, active compounds read low 1.03 | S. cerevisiae deletion strains, locus YOR231W, strain MKK1, active compounds read low 1.01 | S. cerevisiae deletion strains, locus YOR329C, strain SCD5, active compounds read low 0.973 | S. cerevisiae deletion strains, locus YPL031C, strain PHO85, active compounds read low 0.993 | S. cerevisiae deletion strains, locus YPL153C, strain RAD53, active compounds read low 0.992 | S. cerevisiae deletion strains, locus YPL204W, strain HRR25, active compounds read low 0.991 | S. cerevisiae deletion strains, locus YPL209C, strain IPL1, active compounds read low 0.951 | S. cerevisiae deletion strains, locus YPL256C, strain CLN2, active compounds read low 1.01 | S. cerevisiae deletion strains, locus YPR025C, strain CCL1, active compounds read low 0.97 | S. cerevisiae deletion strains, locus YPR106W, strain ISR1, active compounds read low 0.963 | S. cerevisiae deletion strains, locus YPR111W, strain DBF20, active compounds read low 0.953 | S. cerevisiae deletion strains, strain NNK1, active compounds read low 0.971 | S. cerevisiae deletion strains, strain TSCII, active compounds read low 0.956
